Results on 32 molecules are retold here after PubChem BioAssay (NCATS).

A short description of assay [1]: qHTS assay for measurement of the activity of small molecule inhibitors on Zika virus induced Caspase-3 activity in human iPSC derived neural progenitor cells (hNPCs) (AID 1224857). Further: nearly all actives have a fitted effect of over 65% in size. Further: potency means the concentration at half of the fitted maximal effect. In a few lines:
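Human iPSC-derived neural progenitor cells pretreated 1 hr with compounds, then infected with Zika virus (2 FFU/cell) for 6 hours at 37 C. Caspase-3/7 measured by Caspase-Glo luminescence; % inhibition calculated from induction scaled to uninfected (0%) and infected (100%) wells.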
(In qHTS, concentration-response curves come from the screen itself.)

Assay [2] in a line: P-glycoprotein substrates identified in KB-3-1 adenocarcinoma cell line, qHTS therapeutic library screen (AID 1346986). Further: nearly all actives have a fitted effect of over 60% in size. The gist of the method:
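Cells seeded 500/well in DMEM/10% FCS; compounds pinned in dose-response; 72 h incubation; CellTiter-Glo added, 5 min, luminescence. KB-8-5-11 run ±tariquidar to test reversal of P-gp resistance.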

Assay [3] is described as follows: qHTS assay for measurement of the activity of small molecule inhibitors on Zika virus induced Caspase-3 activity in human astrocytoma cells (AID 1224859). In a few lines:
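SNB-19 astrocytoma cells, 250/well, pretreated 1 h with compounds, then Zika virus at 2 FFU/cell for 6 h at 37 C; Caspase-Glo 3/7 luminescence after 30 min; percent inhibition normalised to uninfected and infected controls.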

A short description of assay [4]: qHTS assay to identify small molecule inhibitors of chordoma cells - UCH-1 (AID 1259355). Further: nearly all actives have a fitted effect of over 55% in size. In a few lines:
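Seed 800 cells per well; incubate overnight at 37 C, 5% CO2. Add test compounds (15 concentrations), then the auranofin–topoisomerase-agent combination. Incubate 48hr, add CellTiter-Glo, wait 30min, read luminescence.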

Assay [5] can be described thus: qHTS assay to identify small molecule inhibitors of chordoma cells - UCH-2 (AID 1259356). Further: series mostly up to about 46 µM.
Assay [6] can be described thus: Identifying Small Molecule Inhibitors of Pancreatic Cancer Stem Cells (SN12C, Adherent) (AID 1259358).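 Further: cell survival measured after 48 h of compound exposure.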 Further: potency means the concentration at half of the fitted maximal effect. The gist of the method:
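Pre-formed 14-day tumor spheroids or adherent cells dosed and incubated 48 h, 37C, 5% CO2. Viability assessed by CellTiter-Glo.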

Assay [7] is described as follows: Identifying Small Molecule Inhibitors of Pancreatic Cancer Stem Cells (SN12C, Spheroid) (AID 1259360). The gist of the method: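 Monolayer and spheroid cultures are compared. Spheroids form over 14 days in stem cell medium on hydrogel-coated low-attachment plates, then are exposed to compound for 48 h before CellTiter-Glo luminescence.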
A short description of assay [8]: Identifying Small Molecule Inhibitors of Pancreatic Cancer Stem Cells (A278, Adherent) (AID 1259361).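 Further: viability read after 48 h compound exposure; nearly all actives have a fitted effect of over 35% in size.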 From the text: (§1) Progenitor-like cancer cells, often referred to as cancer stem cells (CSC), are believed to be the drivers of therapeutic resistance and rapid recurrence. CSCs are postulated to reside in specific niches characterized by low oxygen tension, limited nutrient supply, and high redox load. Selectively targeting CSC, alone or in combination with cytotoxic agents, as a means to produce durable remissions is an appealing concept. Modeling these cells in in vitro setting is an important step in finding new therapies and/or targets. Multiple reports highlight that forcing cells in culture into 3-dimensionaly architectures (spheroids) re-establishes key progenitor-like transcriptional signatures. Pancreatic cancer is among the diseases with the most dismal outlook which is driven, largely, by recurance following front-line therapies. […]
(§2) Multicellular tumor spheroids from Panc1, MiaPaCa-2, and the primary low-passage tissue culture line SB.06 were seeded in stem cell media (SCM) in nonadherent 6-well plates coated with hydrogel (Corning Life Sciences, Chelmsford, Mass) and pancreatic spheres generated for 14 days before screening. […] Plates were incubated at room temperature for 10 minutes prior to reading the luminescence on the Viewlux (PerkinElmer). […]

A short description of assay [9]: Identifying Small Molecule Inhibitors of Pancreatic Cancer Stem Cells (Panc1, Spheroid) (AID 1259359).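 Further: potency means the concentration at half of the fitted maximal effect; compound exposure lasted 48 h before reading.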 The note with it: Panc1 spheroid cancer stem cell viability.
Text: as §1, §2

Assay [10] in a line: Identifying Small Molecule Inhibitors of Pancreatic Cancer Stem Cells (Panc1, Adherent) (AID 1259362). Further: potency means the concentration at half of the fitted maximal effect. The note with it: viability.
Text: as §1, §2

Molecules are shown by their SMILES. A number with no mark means an inactive call. Results filed as inconclusive are left out. Activity calls are given as the source filed them. The call rests on the fitted dose curve; in most records, active means well fitted curve in the direction sought with a large enough effect; inconclusive means small, poorly fitted or top-dose-only effect, or another doubt; inactive means no such curve, though single readings can be large; an effect the other way counts as inactive or inconclusive.

As to `O=[N+]([O-])c1ccc(CNc2nc(NCc3cccc(C(F)(F)F)c3)nc3nc[nH]c23)cc1`, the Potency result in [1] and in [2] was “inactive” in each case.

As for `CCOC(=O)C1=C(C)NC(C)=C(C(=O)OCC)C1c1c(F)c(F)c(F)c(F)c1F`, the Potency entry in [1] and in [3] was “inactive” in each case.

As for `C=C[C@@H]1CN2CC[C@@H]1C[C@H]2[C@H](O)c1ccnc2ccc(OC)cc12`, the Potency result in [3] was “inactive”.

Turning to `NCC1OC(O[C@H]2[C@H](O)[C@@H](OC3C(O)C(N)CC(N)C3OC3OC(CO)C(O)C(O)C3N)O[C@@H]2CO)C(N)C(O)C1O` (stereo partly specified), in assay [3], the Potency result is “inactive”.

`CN1C2CCC1CC(OC(=O)C(O)c1ccccc1)C2` (stereo unspecified): in [3], the Potency entry was “inactive”.

For `CCCCCCCCCCCCCCCCCC(=O)O`, the Potency entry in assay [1], in assay [4] and in assay [5] was “inactive” throughout.

Take `CN(C)c1ccc(C(=C2C=CC(=[N+](C)C)C=C2)c2ccccc2)cc1`: the Potency result in assay [3] was “inactive”.

`CC(C(=O)O)c1ccc(C(=O)c2cccs2)cc1` (stereo unspecified): the Potency in [1] is 22.4 µM (active). In addition, the Potency entry in assay [4] and in [5] was “inactive” each time.

Take `CN1CC(=O)N/C1=N/C(=O)Nc1cccc(Cl)c1`: the Potency in assay [1] was 11.2 µM (active). Further, the Potency entry in [4], in assay [5] and in assay [6] was “inactive” in each case. Further, the call in [7] and in assay [8] was inactive.

`Nc1nc(Cl)nc2c1ncn2[C@@H]1O[C@H](COP(=O)(O)OP(=O)(O)OP(=O)(O)O)[C@@H](O)[C@H]1O`: the Potency entry in [3] was “inactive”.

`C[N+]1(C)CCC(OC(=O)C(c2ccccc2)c2ccccc2)CC1`: the Potency entry in [3] was “inactive”.

As for `CN1[C@@H](CC(=O)c2ccccc2)CCC[C@H]1C[C@H](O)c1ccccc1`, the Potency result in [1] and in assay [5] was “inactive” in each case.

For the molecule `O=Nc1ccc2oc(=O)ccc2c1`, the Potency result in assay [3] was “inactive”.

Regarding `C=CCc1cccc(/C=N/NC(=O)CN2CCN(Cc3ccccc3)CC2)c1O`, the Potency entry in [1] was “inactive”. Besides, the Potency was 10.5 µM (active) in assay [6], 26.4 µM (active) in [9] and 4.18 µM (active) in assay [10].

Consider `O=C(O)CNC(=O)C(CS)Cc1ccccc1` (stereo unspecified), for which the Potency result in assay [1] and in assay [3] was “inactive” in each case.

Turning to `Cc1ccc(O)c(-n2nc3ccccc3n2)c1`, the Potency entry in [1], in assay [4] and in assay [5] was “inactive” in each case.

`Clc1ccccc1-c1nc(-c2ccncc2)no1`: the Potency entry in [1], in assay [4] and in [5] was “inactive” each time.

As to `CC(COc1ccc(/C=C/c2ccccc2)cc1)[N+](C)(C)C` (stereo unspecified), the Potency result in assay [3] was “inactive”.

With `O=c1[nH]c2ccccc2n1CCCN1CCN(C(c2ccccc2)c2ccccc2)CC1`, the Potency result in [1], in assay [4] and in assay [5] was “inactive” each time.

Take `Oc1c(Br)cc(Br)c2cccnc12`: the Potency entry in [1] and in assay [4] was “inactive” throughout.

Take `O=C(Nc1ccc(C(=O)O)c(O)c1)c1ccccc1`: the Potency entry in assay [1], in assay [4] and in assay [5] was “inactive” each time.

`C/C(=N\O)c1ccc(OCC(=O)N2CCCCC2)cc1`: the Potency in [1] was 15.8 µM (active). In [2], the Potency entry was “inactive”.

On to `Nc1c(CC(=O)O)cccc1C(=O)c1ccc(Br)cc1`, for which the Potency result in [3], in [4] and in assay [5] was “inactive” each time.

On to `O=C(/C=C/c1ccccc1)NCCO`, for which the Potency entry in assay [3], in [4] and in assay [5] was “inactive” in each case.

With `COc1ccc(-c2cc(=S)ss2)cc1`, the Potency entry in assay [3], in [4] and in assay [5] was “inactive” in each case.

Take `[O-][n+]1ccccc1SSc1cccc[n+]1[O-]`: the Potency entry in assay [3] and in assay [5] was “inactive” in each case.

Turning to `COC(=O)C1=C(C)NC(C)=C(C(=O)OCC(C)C)C1c1ccccc1[N+](=O)[O-]` (stereo unspecified), the Potency result in [3], in [4] and in assay [5] was “inactive” each time.

For the molecule `Cc1[nH]cnc1CN1CCc2c(c3ccccc3n2C)C1=O`, the Potency result in assay [3], in assay [4] and in [5] was “inactive” each time.

For `c1ccc2sc(SN3CCOCC3)nc2c1`, the Potency entry in [3], in [4] and in assay [5] was “inactive” in each case.

For the molecule `C#C[C@]1(O)CC[C@H]2[C@@H]3CCc4cc(O)ccc4[C@H]3CC[C@@]21C`, the Potency entry in assay [3] and in [5] was “inactive” in each case.

With `O=C(CCN1CCN(CCO)CC1)N1c2ccccc2Sc2ccc(C(F)(F)F)cc21`, the Potency result in [3], in [4] and in [5] was “inactive” each time.

Consider `Cc1ccc(C(=O)c2ccc(CC(=O)O)n2C)cc1`, for which the Potency entry in assay [3], in assay [4] and in assay [5] was “inactive” in each case.
